Assay results published in PubChem BioAssay (NCI).
Compounds without any hit were thinned out: in the full panel of roughly 83,000, 20% have a hit.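 Values shown are percent growth following 48 h exposure of cells in 96-well plates to a single concentration of compound; below 10 was considered active.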 Values without a mark were called inactive. Activity calls are given as the source filed them.

How the values were obtained:
Assay in all cases: NCI-60 one-dose screen, 48 h (100 = growth as untreated, 0 = no growth, -100 = all killed)
Conditions in all cases: 10 µM unless noted
SK-MEL-2 melanoma = tested on: SK-MEL-2 melanoma
EKVX NSCLC = tested on: EKVX NSCLC
SN12C renal = tested on: SN12C renal
UO-31 renal = tested on: UO-31 renal
TK-10 renal = tested on: TK-10 renal
ACHN renal = tested on: ACHN renal
CAKI-1 renal = tested on: CAKI-1 renal
A498 renal = tested on: A498 renal
CCRF-CEM leukemia = tested on: CCRF-CEM leukemia
MOLT-4 leukemia = tested on: MOLT-4 leukemia

Row | Compound | growth (SK-MEL-2 melanoma) | growth (EKVX NSCLC) | growth (SN12C renal) | growth (UO-31 renal) | growth (TK-10 renal) | growth (ACHN renal) | growth (CAKI-1 renal) | growth (A498 renal) | growth (CCRF-CEM leukemia) | growth (MOLT-4 leukemia)
1 | COc1cc(NCCCCN=C(N)N)c2ncccc2c1 | 27.3% | 65.2% | -14.5% (active) | 90.3% | 70.9% | 93.6% | 98.2% | 74.5% | 90.7% | 67.5%
2 | COc1cc2c(cc1O)CCc1cc(O)cc(OC)c1-2 | 88.6% | 92.7% | 89.4% | 95.3% | 126% | 95.4% | 94.8% | 79.4% | 70.7% | 74.7%
3 | c1ccc(Sc2ncnc3ccccc23)cc1 | 44.3% | 84.2% | 69% | 52.7% | 96.5% | 90.9% | 65.5% | 82% | 48.5% | 38%
4 | CCn1cc2c(cc1=O)-c1nc3ccccc3c3ccnc(c13)C2=O | 62.3% | 87.8% | 16.5% | 42.5% | 86.1% | 10.1% | 60% | 81.7% | 104% | 80.6%
5 | COc1cnc2c(c1)C(=O)c1c-2n(CCCN2CCN(C)CC2)c(=O)c2cc([N+](=O)[O-])ccc12 | -14.2% (active) | -43.8% (active) | -57.7% (active) | -86.6% (active) | -89.7% (active) | -94.5% (active) | -91.4% (active) | -95.9% (active) | -27.3% (active) | -23.2% (active)
6 | CN[C@@]12CC3(C=CC(=O)C=C3)O[C@]1(Cc1ccc(OC)cc1)N(C)C(=O)N2 | 74.1% | 75.8% | 44% | 76.2% | 88.6% | 44.4% | 72.9% | 75.6% | 7.27% (active) | 73%
7 | O=c1c(/C=C/c2ccco2)nnc(SCCN2CCOCC2)n1/N=C/c1ccc([N+](=O)[O-])cc1 | 106% | 81.6% | 102% | 71.3% | 154% | 99.7% | 106% | 103% | -20.4% (active) | 81.2%
8 | Cc1cc(Cl)ccc1Nc1nc(C(F)(F)F)ccc1C(=O)N/N=C/c1ccc(F)cc1 | -5.51% (active) | 16.7% | 8.7% (active) | 2.45% (active) | 0.832% (active) | 7.12% (active) | 9.97% (active) | 8.05% (active) | 4.12% (active) | -6.74% (active)
9 | CC(C)C1=C[C@@]23CC[C@@H]4[C@](C)(CCC[C@@]4(C)C(=O)OCC#CCN4CCCC4)[C@H]2C[C@@H]1[C@H]1C(=O)OC(=O)[C@H]13 | 97.1% | 86.4% | 93.2% | 78.3% | 101% | 95.9% | 83.6% | 78.5% | 85.7% | 93.9%
10 | C=C1CC2(OC1=O)C(=O)N(CCCCCCCN1C(=O)C3(CC(=C)C(=O)O3)c3ccccc31)c1ccccc12 (stereo not given) | 61.2% | 88.4% | -50.9% (active) | -24.6% (active) | 45.2% | 15.8% | 40.3% | 53.5% | -14.8% (active) | 3.14% (active)
11 | Cc1cc(=O)oc2cc(Oc3nc(-c4ccc(Cl)cc4)cn4c(-c5ccc(Cl)cc5)cnc34)ccc12 | 106% | 106% | 100% | 85.5% | 104% | 97.7% | 90.2% | 105% | 80.6% | 74.5%
12 | COC1/C=C\OC2(C)Oc3c(C)c(O)c4c(O)c(c(CN(C)CCO)c(O)c4c3C2=O)NC(=O)/C(C)=C\C=C/C(C)C(O)C(C)C(O)C(C)C(OC(C)=O)C1C (stereo not given) | 105% | 95.1% | 105% | 80.3% | 114% | 103% | 68.5% | 115% | 98.3% | 112%
13 | COc1ccc2c(c1)C(=O)/C(=C/c1cccc(OCC(=O)Nc3nc4c(s3)CCCC4)c1)O2 | -67.3% (active) | -72.6% (active) | 28.7% | -78.2% (active) | -69.6% (active) | -73.4% (active) | -83.5% (active) | 92% | -0.645% (active) | -47.8% (active)
14 | CNC(=O)c1cc(Oc2ccc3nc(NC(=O)Nc4ccc(CN5CCOCC5)c(C(F)(F)F)c4)sc3c2)ccn1 | 32.9% | 25.4% | 27.8% | 26.6% | 43.9% | 16.2% | 19.4% | 9.05% (active) | 17.7% | 3.75% (active)
15 | COc1cc2c(c(OC)c1OC)-c1ccc(N=NC(N)=S)c(=O)cc1[C@@H](NC(C)=O)CC2 | -10.1% (active) | 52.4% | 37% | 60.9% | 19% | 65.8% | 64.4% | -10.9% (active) | 15% | 20%
16 | O=C(O)c1cn(C2CC2)c2cc(N3CCN(Cc4nc5c(cnn5-c5ccc([N+](=O)[O-])cc5)c(=O)[nH]4)CC3)c(F)cc2c1=O | 120% | 93.4% | 95.2% | 71.8% | 122% | 103% | 94.8% | 101% | 99% | 99.4%
17 | C[C@]12C[C@@H](c3ccoc3)OC(=O)[C@@H]1CC[C@]1(C)[C@@H]2CC[C@@H](O)[C@]1(C)O | 74.7% | 57.5% | 64.1% | 75.5% | 65% | 76.1% | 88.2% | 19.8% | 69.3% | 67.3%
18 | CCCCCCCCCCCCCCCCCCSC1=CC(=O)C(OC)=C(OC)C1=O | 96.5% | 91.3% | 80.9% | 76.6% | 91.6% | 93.1% | 96.3% | 97.1% | 91.9% | 91.9%
19 | C=C1C(=O)O[C@H]2[C@H]1CC/C(Cn1cc(Cn3ccc4cc(Cl)ccc43)nn1)=C\CC[C@@]1(C)O[C@@H]21 | 18.1% | 42.4% | 19.4% | -100% (active) | -24.7% (active) | -97.8% (active) | 3.92% (active) | 45% | -27.1% (active) | -22.1% (active)
20 | CC(=O)C1=C(O)C=C2Oc3c(C(=O)/C=C/c4ccccc4)c(O)c(C)c(O)c3[C@]2(C)C1=O | -3.97% (active) | 36.7% | 23.4% | 30.7% | 33.6% | 48.2% | 46.7% | 14.3% | 22.1% | 32.6%
21 | CC/C=C\C[C@H](F)C/C=C1/C(=O)C=C[C@@H]1C/C=C\CCCC(=O)OC | 41% | 31.6% | -14.4% (active) | -4.75% (active) | 50.4% | -52% (active) | 9.44% (active) | 84.8% | -21.4% (active) | -23.5% (active)
22 | O=C(Nc1ccc(Nc2cc(Nc3ccccc3)ncn2)cc1)Nc1cc(C(F)(F)F)ccc1F | 82.8% | 80.5% | 78.5% | 65.6% | 89.5% | 66.9% | 74.4% | 75.3% | 71.7% | 63.6%
23 | CCCCCCCCCCNC(=O)CCl | 85.7% | 95.9% | 63.8% | 58.1% | 83.8% | 78% | -59.4% (active) | 85.9% | 57.8% | 54.8%
24 | COc1ccc(S(=O)(=O)NCCNc2nccc(-c3c(-c4cccc([N+](=O)[O-])c4)nc4sccn34)n2)cc1 | 100% | 82.1% | 70.3% | 49.3% | 108% | 62.4% | 68.1% | 63.7% | 75.2% | 60.7%
25 | CC/C=C\C[C@H](O)C/C=C1/C(=O)C=C[C@@H]1C/C=C\CCCC(=O)NC | 16.1% | 23.8% | -3.66% (active) | -76.8% (active) | -8.31% (active) | -86.1% (active) | 4.85% (active) | 56.1% | -14.6% (active) | -14.1% (active)
26 | Cn1c2ccccc2c2c3[nH]c(=O)[nH]c(=O)c3c3c4ccccc4n(C)c3c21 | 67% | 29% | 33.7% | 11.8% | 36.4% | 7.31% (active) | 41.5% | -4.05% (active) | 52.9% | 49.4%
